Among the test systems are SK-MEL-2 melanoma; EKVX NSCLC; SN12C renal; UO-31 renal; TK-10 renal; ACHN renal; CAKI-1 renal; A498 renal; CCRF-CEM leukemia; MOLT-4 leukemia; RPMI-8226 leukemia; OVCAR-8 ovarian; OVCAR-5 ovarian; OVCAR-4 ovarian; SK-OV-3 ovarian; IGROV1 ovarian; OVCAR-3 ovarian; HS 578T breast; NCI/ADR-RES ovarian.
What all share (assay): NCI-60 one-dose screen, 48 h (100 = growth as untreated, 0 = no growth, -100 = all killed)
What all share (settings): 10 µM unless noted

This is part of a sample that, as a whole, favours compounds with a hit. Of some 83,000 tested, about 20% had one in any assay.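 The endpoint reported here, percent growth, reads 100 for growth as untreated, 0 for no net growth and -100 for all cells dead.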 Values without a mark were called inactive. Activity calls are given as the source filed them. The calls were made as follows: active = growth percent below 10; inactive = the rest.

Our source for the growth values is PubChem BioAssay (NCI).

As for `COc1ccc(/C(=N/O)c2cc(OC)c(OC)c(OC)c2)c(OC)c1N`, the growth was 36.5% with SK-MEL-2 melanoma; 47.4% in the experiment on EKVX NSCLC; 52.8% with SN12C renal; 49.3% in the experiment with UO-31 renal; 35.3% with TK-10 renal; 43.3% in the experiment with ACHN renal. For the same molecule, the growth in the experiment on CAKI-1 renal was 23.9%; in the experiment on A498 renal, -4.33% (active); in the experiment on CCRF-CEM leukemia, 22.3%; in the experiment on MOLT-4 leukemia, 27.8%; in the experiment with RPMI-8226 leukemia, 32%; with OVCAR-8 ovarian, 40.7%. In addition, the growth in the experiment with OVCAR-5 ovarian is 71.9%; in the experiment on OVCAR-4 ovarian, 50%; in the experiment with SK-OV-3 ovarian it was 35.7%; in the experiment on IGROV1 ovarian, 55%; with OVCAR-3 ovarian, 1.89% (active); with HS 578T breast, 8.77% (active). In addition, the growth with NCI/ADR-RES ovarian was 31%.
Take `CCC(=O)Nc1ccccc1C#C/C=C\C#Cc1ccccc1SC`: the growth was 28% in the experiment on SK-MEL-2 melanoma; 65.6% with EKVX NSCLC; 82.1% in the experiment on SN12C renal; 21.5% in the experiment on UO-31 renal; 71.5% in the experiment on TK-10 renal; 77.7% with ACHN renal. Also, the growth with CAKI-1 renal was 70.6%; in the experiment on A498 renal it was 59.9%; in the experiment with CCRF-CEM leukemia, 26.9%; in the experiment with MOLT-4 leukemia, 40.7%; in the experiment with RPMI-8226 leukemia it was 20.1%; in the experiment with OVCAR-8 ovarian, 144%. Besides, the growth in the experiment with OVCAR-5 ovarian is 69.1%; in the experiment with OVCAR-4 ovarian, 74.6%; in the experiment with SK-OV-3 ovarian, 78.1%; in the experiment on IGROV1 ovarian, -49.3% (active); in the experiment with OVCAR-3 ovarian it was 65%; in the experiment with HS 578T breast, -34.3% (active). The growth in the experiment with NCI/ADR-RES ovarian was 49.9%.
Take `CC(Br)C(O)c1cc2c(cc1Br)OCO2` (centres undefined): the growth in the experiment with SK-MEL-2 melanoma is 115%; in the experiment on EKVX NSCLC, 104%; in the experiment on SN12C renal, 112%; with UO-31 renal, 88.6%; with TK-10 renal, 114%; in the experiment on ACHN renal, 109%. The growth was 90.5% with CAKI-1 renal; 127% in the experiment with A498 renal; 101% with CCRF-CEM leukemia; 104% in the experiment on MOLT-4 leukemia; 101% with RPMI-8226 leukemia; 109% with OVCAR-8 ovarian. The growth is 108% in the experiment with OVCAR-5 ovarian; 105% in the experiment with OVCAR-4 ovarian; 118% in the experiment with SK-OV-3 ovarian; 109% in the experiment on OVCAR-3 ovarian; 103% in the experiment on HS 578T breast; 105% with NCI/ADR-RES ovarian.
On to `CCCCCCOc1ccc(C2(Cl)c3ccccc3N(C)c3ccccc32)cc1`, for which the growth is 42.3% with SK-MEL-2 melanoma; 58.5% in the experiment on EKVX NSCLC; 52.4% in the experiment on SN12C renal; 67.8% in the experiment with UO-31 renal; 76.7% in the experiment with TK-10 renal; 61% in the experiment with ACHN renal. Also, the growth in the experiment on CAKI-1 renal is 61.7%; in the experiment with A498 renal it was 86.6%; with CCRF-CEM leukemia it was 89.2%; in the experiment with MOLT-4 leukemia it was 74%; with RPMI-8226 leukemia, 47.5%; in the experiment with OVCAR-8 ovarian, 38.7%. For the same molecule, the growth in the experiment on OVCAR-5 ovarian is 107%; in the experiment with OVCAR-4 ovarian it was 41.3%; in the experiment on SK-OV-3 ovarian, 60.7%; in the experiment with OVCAR-3 ovarian, 32.1%; in the experiment with HS 578T breast it was 54.7%; in the experiment with NCI/ADR-RES ovarian, 52.3%.
With `CC1CCc2c(sc(NC(=O)CSc3nnc4ccccn34)c2C(N)=O)C1` (centres undefined), the growth in the experiment with SK-MEL-2 melanoma is 48.4%; with EKVX NSCLC it was 150%; in the experiment on SN12C renal, 102%; with UO-31 renal it was 110%; in the experiment on TK-10 renal, 179%; with ACHN renal it was 96.7%. In addition, the growth with CAKI-1 renal was 95.7%; in the experiment with A498 renal it was 133%; in the experiment with CCRF-CEM leukemia, 101%; with MOLT-4 leukemia, 108%; with RPMI-8226 leukemia it was 119%; with OVCAR-8 ovarian it was 109%. In addition, the growth in the experiment with OVCAR-5 ovarian was 99.7%; in the experiment with OVCAR-4 ovarian it was 114%; in the experiment with SK-OV-3 ovarian it was 131%; with IGROV1 ovarian it was 33.8%; in the experiment with OVCAR-3 ovarian it was 104%; with HS 578T breast it was 114%. Also, in the experiment with NCI/ADR-RES ovarian, the growth is 118%.
As for `Cn1c(=O)c2c(nc3n2CCN(CCc2ccc(OCCN4CCOCC4)cc2)C3)n(C)c1=O`, the growth in the experiment on SK-MEL-2 melanoma is 101%; in the experiment on EKVX NSCLC, 102%; in the experiment with SN12C renal, 104%; in the experiment on UO-31 renal, 93.8%; with TK-10 renal, 104%; in the experiment on ACHN renal, 106%. Besides, the growth was 97.5% with CAKI-1 renal; 81.3% with A498 renal; 105% in the experiment on CCRF-CEM leukemia; 98% with MOLT-4 leukemia; 100% in the experiment with RPMI-8226 leukemia; 109% in the experiment with OVCAR-8 ovarian. Moreover, the growth in the experiment on OVCAR-5 ovarian was 103%; with OVCAR-4 ovarian, 95.5%; with SK-OV-3 ovarian it was 118%; in the experiment with IGROV1 ovarian it was 108%; with OVCAR-3 ovarian it was 110%; in the experiment on HS 578T breast, 106%. The growth in the experiment on NCI/ADR-RES ovarian is 112%.
Take `O=C(c1ccccc1)C(Cl)C(Cl)c1ccccc1` (centres undefined): the growth was 96.3% in the experiment with SK-MEL-2 melanoma; 79% in the experiment with EKVX NSCLC; -13.9% (active) in the experiment with SN12C renal; -50.5% (active) with UO-31 renal; -8.89% (active) in the experiment with TK-10 renal; -71.5% (active) with ACHN renal. For the same molecule, the growth in the experiment on CAKI-1 renal is 38%; in the experiment with A498 renal, 103%; in the experiment on CCRF-CEM leukemia, 5.75% (active); in the experiment on MOLT-4 leukemia, 25.9%; with RPMI-8226 leukemia, -5.33% (active); in the experiment with OVCAR-8 ovarian, -1.77% (active). Also, the growth was 113% in the experiment on OVCAR-5 ovarian; 41.2% with OVCAR-4 ovarian; 138% with SK-OV-3 ovarian; 2.77% (active) in the experiment on OVCAR-3 ovarian; 83.7% in the experiment with HS 578T breast; 80.2% with NCI/ADR-RES ovarian.
Regarding `CN(C)C1CCC(NC2=CC(=O)C=CC2=O)CC1` (centres undefined), the growth is 107% in the experiment on SK-MEL-2 melanoma; 111% in the experiment with EKVX NSCLC; 115% in the experiment with SN12C renal; 92.3% with UO-31 renal; 113% in the experiment with TK-10 renal; 99.2% in the experiment on ACHN renal. For the same molecule, the growth with CAKI-1 renal is 100%; in the experiment on A498 renal it was 122%; in the experiment on CCRF-CEM leukemia, 107%; with MOLT-4 leukemia, 102%; with RPMI-8226 leukemia it was 111%; with OVCAR-8 ovarian, 113%. The growth in the experiment with OVCAR-5 ovarian was 118%; in the experiment on OVCAR-4 ovarian, 111%; in the experiment with SK-OV-3 ovarian it was 119%; in the experiment on IGROV1 ovarian, 105%; in the experiment on OVCAR-3 ovarian it was 116%; in the experiment on HS 578T breast, 108%. In addition, the growth in the experiment with NCI/ADR-RES ovarian was 111%.
